Screens as filed in PubChem.
VP16 counter – inhibits Gal4-VP16 luciferase reporter, ROR gamma counter-screen; Drosophila S2 Gal4-VP16 UAS-luciferase, luminescence, 20 h; Potency, µM (series often up to 53.6 µM), without a hit: top-dose activity, negative = inhibition, usual class: inhibitors; 310,000 compounds, 3.5% hits; AID 2546;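 further: Gal4-VP16 expression switched on by copper sulfate through the metallothionein promoter; nearly all actives have a fitted effect of over 50% in size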
B2AR arrestin – recruits beta-arrestin to the human beta2-adrenergic receptor; AID 492947; Potency, µM (highest dose often 46.1 µM), for the others: top-dose activation, actives largely listed as activators; beta-arrestin recruitment to beta2AR, cell-based reporter; 330,000 compounds, 0.02% hits;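 further: 0% = DMSO controls and full agonism = EC100 isoproterenol or metaproterenol; nearly all actives have a fitted effect of over 65% in size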
NPSR antag – neuropeptide S receptor (human) antagonism, cAMP; AID 1461; CHO-NPSR cells, cAMP TR-FRET, antagonist mode; 220,000 compounds, 1% hits; Potency, µM (titrated, usually from 38.3 µM), inactives show at the top dose activity change, negative = inhibition, usual class: inhibitors; further: nearly all actives have a fitted effect of over 50% in size
Target sequence (Q6W5P4 whole entry, looked up): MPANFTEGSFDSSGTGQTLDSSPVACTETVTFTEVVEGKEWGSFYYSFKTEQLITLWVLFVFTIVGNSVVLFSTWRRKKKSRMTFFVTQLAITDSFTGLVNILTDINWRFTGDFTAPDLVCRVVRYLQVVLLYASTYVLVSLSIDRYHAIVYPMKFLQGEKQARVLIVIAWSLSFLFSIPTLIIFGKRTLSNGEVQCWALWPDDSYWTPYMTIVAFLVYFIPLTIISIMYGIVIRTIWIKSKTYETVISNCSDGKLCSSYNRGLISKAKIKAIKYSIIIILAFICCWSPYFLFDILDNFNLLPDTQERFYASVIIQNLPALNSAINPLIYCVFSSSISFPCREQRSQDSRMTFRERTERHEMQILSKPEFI
RORgamma inh – blocks mouse ROR gamma transcriptional activity | P51450 | Drosophila S2 Gal4-RORgamma UAS-luciferase reporter, 20 h | Potency, µM (highest dose often 53.6 µM), inactives show top-dose activity change, negative = inhibition, actives largely listed as inhibitors | 310,000 compounds, 5.4% hits | AID 2551; further: nearly all actives have a fitted effect of over 60% in size
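Stable Schneider cell line, Gal4 DNA-binding domain fused to ROR gamma, UAS-luciferase. Cmpd 1 hr RT → CuSO4 700 uM final → 20 hr RT → luciferase reagent 10 min → luminescence.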
The depositor's hits bear a star; u = inconclusive; x = not tested or not shown; [ ] = remark or other dose. Sampled rows, rich in hits. Any-hit rate of the full collection: about 5.7%. The call rests on the fitted dose curve; in most records, active means well fitted curve in the direction sought with a large enough effect; inconclusive means small, poorly fitted or top-dose-only effect, or another doubt; inactive means no such curve, though single readings can be large; an effect the other way counts as inactive or inconclusive. Unless noted, on the % scale 0 is the no-effect control and ±100 the full control effect; potency means the concentration at half of the fitted maximal effect.

SMILES | VP16 counter | B2AR arrestin | NPSR antag | RORgamma inh
COc1cccc(C(=O)Nc2nnc(-c3ccc(F)cc3)o2)c1 | 1.8µM* | 0% | -7% | 5µM*
C=CCc1c(C)nc(SC)nc1Nc1ccc(C)cc1 | 3% | 0% | -16%[46.1 µM] | 10µM*
COc1ccc(CCC(=O)Nc2cccc(S(=O)(=O)N3CCCCCC3)c2)cc1OC | x | -1% | x | x
CCCN1C(=O)C(O)(CC(=O)c2cccc(OC)c2)c2ccccc21 (stereo not given) | 14µM* | 0% | -26%[46.1 µM] | -17%
CC(C)(C)C1CCC(=NNC(=O)C(=O)NCc2cccnc2)CC1 (stereo not given) | -3% | 0% | 12% | -20%
Clc1ccccc1-c1nc2ccccc2c2nncn12 | 1% | 0% | -1%[46.1 µM] | -21%
CCCCn1c(=O)[nH]c(=O)c2c1nc(CN1C(=O)c3ccccc3S1(=O)=O)n2CCC | u | -1% | -20%[46.1 µM] | u
CCOC(=O)C1=C(C)Nc2ncnn2C1c1c[nH]c2ccccc12 (stereo not given) | 0% | 0% | 1%[46.1 µM] | 10µM*
Cn1c(=O)oc2cc(S(=O)(=O)N3CCCC(C(=O)NC4CCCc5ccccc54)C3)ccc21 (stereo not given) | 0.1µM* | 0% | -28%[46.1 µM] | u
CC(C)(C)c1ccc(C(=O)C2CCCN(C(=O)c3ccccn3)C2)cc1 (stereo not given) | 14µM* | 1% | x | -41%
O=c1cc(-c2ccccc2)[nH]n1-c1ccc([N+](=O)[O-])cc1 | u | 0% | -9%[46.1 µM] | u
N/C(=N\NC(=O)c1ccccc1Cl)c1cc2ccccc2oc1=O | u | 0% | -10% | 14µM*
COc1ccccc1/C=C1\CCCC2=C1Nc1nnnn1C2c1ccccc1OC (stereo not given) | 14µM* | 7% | -18% | u
C[C@@H](O)C(N)C(=O)O (stereo not given in full) | 6% | x | x | -10%
CCCOc1ccccc1OCC(=O)Nc1cc(Cl)ccc1-n1cncn1 | x | 0% | x | x
O=C(NC(=S)N1CCCC1)c1ccccc1 | 7.1µM* | -1% | x | 4µM*
Cn1c(SCC(=O)Nc2ccccc2)nnc1-c1ccc2nonc2c1 | -5% | 0% | -16% | -44%
O=C(NCCN1CCOCC1)C1(C(F)(F)F)C/C(=C\CCO)CCCO1 (stereo not given) | -24% | x | x | -1%
c1ccc(-c2cn(-c3ccccc3)c3ncnc(NCCCN4CCOCC4)c23)cc1 | -2% | 0% | -9% | -17%
Cn1c(SCC(=O)Nc2ccccc2Br)nnc1-c1cnccn1 | -3% | 0% | x | -12%
S=c1nc(-c2ccccc2)n(Cc2ccco2)c2c1CCCC2 | u | -1% | -6%[46.1 µM] | 18µM*
O=[N+]([O-])c1cccc(C2(O)COc3ccccc3O2)c1 (stereo not given) | 2% | 0% | x | -16%
Cc1noc(C)c1C(=O)N1CCC2(CCCN(C(c3ccccc3)c3ccccc3)C2)CC1 | 1% | x | x | u
Cc1sc2nc(SCC(=O)NCc3ccco3)n(C)c(=O)c2c1C | -1% | 0% | -12%[46.1 µM] | 18%
O=C(CC12CC3CC(CC(C3)C1)C2)NC(=S)Nc1ccc(CN2CCOCC2)cc1 | 10µM* | 0% | -39% | 1.6µM*
SMILES | VP16 counter | B2AR arrestin | NPSR antag | RORgamma inh
NC(=S)N/N=C/c1c(O)ccc2ccccc12 | 4µM* | -1% | -28% | 1.1µM*
N#Cc1c(-c2ccco2)cc(-c2ccccn2)nc1N | 11µM* | 0% | 2%[46.1 µM] | 10µM*
N#Cc1cccc(-c2cc(NCc3ccccc3)ncn2)c1 | -8% | x | x | 42%
CC(C)C(=O)Nc1cccc(-c2nc3ccccc3c(=O)o2)c1 | -16% | 0% | -8%[46.1 µM] | u
CCN(CC)CCn1c(NCc2cc(OC)ccc2OC)nc2ccccc21 | 16% | 0% | -3%[46.1 µM] | u
COc1ccc(-n2c(=O)c(-c3cccs3)nc3cnc(N4CCOCC4)nc32)cc1 | -13% | x | x | 11%
CNC(=O)c1nnsc1S(=O)(=O)c1ccc(Cl)cc1 | 0.4µM* | 0% | u | 0.56µM*
O=C(NC(=S)Nc1ccccc1CO)C1CCCCC1 | x | -1% | x | x
CCOC(=O)Cc1csc(N/N=C/c2ccc(C(F)(F)F)cc2)n1 | u | 0% | -10%[46.1 µM] | 0.71µM*
S=C(NCc1ccc2[nH]c3c(c2c1)CCCC3)Nc1ccccc1 | 10µM* | 0% | -41% | 1.8µM*
Cc1nc(/N=C\N(C)C)sc1C(=O)Nc1ccccc1 | -6% | 0% | -12%[46.1 µM] | 26%
CCc1ccccc1-n1c(-c2ccncc2)n[nH]c1=S | u | 5% | 11%[46.1 µM] | u
COc1ccc(C(=O)NC(=S)Nc2ccccc2N2CCOCC2)cc1[N+](=O)[O-] | 10µM* | 0% | -21% | 6.3µM*
CCOC(=O)[C@@H]1[C@H]2COc3ccccc3[C@@H]2N2C(=O)N(c3ccc(F)cc3)C(=O)[C@@]12C | -7% | 0% | x | 13µM*
Cc1ccc(S(=O)(=O)N2CCOCC2)cc1C(=O)Nc1nc2ccccc2[nH]1 | 18µM* | -1% | -4%[46.1 µM] | 16µM*
NC(=S)N=Nc1c(O)n(Cc2ccc(F)cc2)c2ccccc12 | 1.3µM* | 9.2µM* | u | 1.3µM*
Cc1ccc(NC(=O)C2=C(O)CCn3c2nc2ccccc23)cc1 | 5.6µM* | -1% | -6%[46.1 µM] | 4.5µM*
Cc1nn(C)c(C(=O)NCc2ccc(Cl)cc2)c1Cl | 4µM* | -1% | 19% | u
CCC/C(=N/NC(=O)c1cccc(Cl)c1)c1ccccc1 | u | 7% | -12% | 13µM*
CCc1noc(C)c1C(=O)N1CCSC1=Nc1cccc(Cl)c1C | 0% | -1% | x | -13%
CC(N=Cc1cc([N+](=O)[O-])ccc1O)c1ccccc1 (stereo not given) | u | 0% | 11% | u
CCOC(=O)/C(C)=N/NC(C)=O | 9% | x | x | -11%
CCOC(=O)N1CCN(C(=O)CSCC(=O)Nc2nc(-c3ccc(-c4ccccc4)cc3)cs2)CC1 | 6.3µM* | -1% | -9%[46.1 µM] | u
CNC(=S)NNc1nncc2ccccc12 | 4.5µM* | 0% | -11% | 5µM*
Cc1ccc(S(=O)(=O)Oc2ccc(C)cc2/C=N/N=C2\NC(=O)C(C)S2)cc1 (stereo not given) | 10µM* | 0% | -4%[46.1 µM] | 13µM*
SMILES | VP16 counter | B2AR arrestin | NPSR antag | RORgamma inh
CC(=O)N/N=C/C1=CCC2CC1C2(C)C (stereo not given) | -3% | 0% | 1% | -27%
O=C(CSc1ncccc1C(=O)O)c1cccc(C(F)(F)F)c1 | 2% | 0% | -7% | 7%
Cc1ccsc1C(=O)N1CCCC(CO)(Cc2ccccc2F)C1 (stereo not given) | -1% | -1% | x | 1%
O=C1/C(=C\c2cccnc2)SC(=S)N1C1CCS(=O)(=O)C1 (stereo not given) | u | 0% | 3%[46.1 µM] | 6.3µM*
Cc1cccc(OCc2nnc(SCC(=O)N(C)C3CCCCC3)o2)c1 | x | 0% | x | x
O=C(c1cnccn1)N1CCC[C@@]2(CCN(c3ccccn3)C2)C1 | -2% | x | x | -5%
CCOC(=O)C1CCCN(Cc2nc(N)nc(Nc3ccc(OC)cc3)n2)C1 (stereo not given) | -4% | 0% | -10%[46.1 µM] | -27%
Cc1oc(C(C)(C)C)cc1C(=O)NCc1ccc2c(c1)OCO2 | u | -1% | 13% | u
CCNc1nc(NC(C)C)nc(NC(C)(C)C)n1 | -11% | 0% | -25% | 3%
